Measurements: PubChem BioAssay (NCI)
This is part of a sample that, as a whole, favours compounds with a hit. Of some 79,000 tested, about 15% had one in any assay. Unmarked numbers belong to inactive results. Calls of active or inactive are those of the source. No stated cut-off is given here; in the data, active means growth inhibition above about 70%; inactive means the rest.

Assay: NCI Yeast Anticancer Drug Screen. Data for the rad14 strain (AID 159);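 further: 0% = growth of vehicle-treated control cultures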
Details: S. cerevisiae rad14 strain growth inhibition, active compounds read high
Protocol: Growth inhibition of yeast strains with defined genetic alterations is measured as a screen for potential anti-cancer activity. Selected strains with alterations in DNA damage repair or cell cycle control were exposed to compounds and growth inhibition was measured relative to vehicle treated controls. The strain used in this assay is rad14

| Structure (SMILES) | growth inhibition (at 1.2 µM) | growth inhibition (at 3.7 µM) | growth inhibition (at 11.0 µM) | growth inhibition (at 33.0 µM) | growth inhibition (at 100.0 µM) |
| --- | --- | --- | --- | --- | --- |
| Oc1ccc(Br)cc1C=Nc1cccc(C(F)(F)F)c1 | 6% | 13% | 91% (active) | 97% (active) | 97% (active) |
| CCCCOc1ccc(Nc2c3ccccc3nc3ccccc23)cc1 | -77% | -66% | 43% | 97% (active) | 61% |
| Cc1ccc2nc(N/N=C/c3ccc(C)s3)cc(C)c2c1 | -32% | -18% | 0% | 99% (active) | 98% (active) |
| Cc1cnc(/C=N\NC(N)=S)c2cccc(N)c12 | -92% | -75% | -35% | 45% | 91% (active) |
| [O-]c1c2cc(-[n+]3c(-c4ccccc4)cc(-c4ccccc4)cc3-c3ccccc3)cc1COCCOCCOCCOCCOC2 | 1% | 1% | 1% | 9% | 81% (active) |
| O=S(=O)(O)c1ccc2c(N=Nc3c(O)ccc4ccccc34)cccc2c1 | 1% | 1% | 20% | 40% | 80% (active) |
| CC(C)(C(=O)NN)c1ccccc1 | -1% | -4% | 3% | 21% | 58% |
| COc1ccc2nc(N/N=C/c3sccc3C)cc(C)c2c1 | -50% | -19% | -21% | 97% (active) | 90% (active) |
